Source: PubChem BioAssay
In the library only some 9% were active in any assay of this set; here they are far more common.
KinaseGlo FLuc: Counterscreen for Luciferase (Kinase-Glo TM) Inhibition | Luciferin 4-monooxygenase (Photuris pensylvanica), Q27757 | Kinase-Glo luciferase, ATP luminescence, 8 min | Potency, µM (highest dose often 38.3 µM), inactives show at the top dose activity change, negative = inhibition, usual class: inhibitors | actives 0.28% (n = 200,000); active means well fitted curve in the direction sought with a large enough effect; inconclusive means small, poorly fitted or top-dose-only effect, or another doubt; inactive means no such curve, though single readings can be large; an effect the other way counts as inactive or inconclusive; further: nearly all actives have a fitted effect of over 60% in size
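Light output from Kinase-Glo luciferase with luciferin and 10 uM ATP in 50 mM imidazole pH 7.2, KCl, MgCl2, Tween 20, BSA; compound pin-delivered, 8-min ambient incubation, then luminescence read.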
LMNA splice mod: qHTS Assay for Modulators of Lamin A Splicing. actives 0.01% (n = 200,000). HeLa LMNA splicing GFP/RFP minigene ratio, 48 h. AID 1487, 2009. Potency, µM (doses to about 46.1 µM), inactives show at the top dose ratio change, negative = inhibition, usual class: inhibitors; active means well fitted inhibition curve with a large enough effect in the signal ratio, with a control signal flat, not every such curve was filed as active; inconclusive means small, poorly fitted or top-dose-only effect, or effect the other way, or a change in a side signal; the % refers to the signal ratio
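S3 HeLa stable clones carrying a lamin A-EGFP splicing minigene plus DsRed2 were seeded at 600 cells/well in Opti-MEM with 2% FBS, pin-dosed and incubated 48 h at 37°C. Acumen cytometry (488 nm) gave the GFP/RFP total-intensity ratio.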
HPGD block: qHTS Assay for Inhibitors of HPGD (15-Hydroxyprostaglandin Dehydrogenase) | Potency, µM, without a hit: at the highest dose activity change, negative = inhibition, usual class: inhibitors | actives 4.3% (n = 150,000) | purified HPGD, NADH fluorescence kinetic, PGE2 substrate | 15-hydroxyprostaglandin dehydrogenase [NAD(+)] (Homo sapiens), P15428 | AID 894, 2007
Target sequence (P15428 whole entry, looked up): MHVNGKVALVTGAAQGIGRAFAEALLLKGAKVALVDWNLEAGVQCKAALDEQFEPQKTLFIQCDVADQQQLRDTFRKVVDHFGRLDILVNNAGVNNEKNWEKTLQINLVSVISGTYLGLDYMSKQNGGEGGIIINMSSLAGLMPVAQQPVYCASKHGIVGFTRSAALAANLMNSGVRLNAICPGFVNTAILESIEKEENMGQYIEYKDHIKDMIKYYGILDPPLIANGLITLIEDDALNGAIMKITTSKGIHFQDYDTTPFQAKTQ
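NADH formation kinetics: reaction with 30 uM PGE2 and 1 mM NAD+ (final), 20 nM enzyme, Tris-HCl pH 8 with Tween 20, after 15 min compound preincubation at room temperature. Fluorescence change, last versus first of five reads.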
IMPase Li inh: qHTS Assay for Identifying the Cell-Membrane Permeable IMPase Inhibitors: Potentiation with Lithium | CHO-M1 cells, IP1 TR-FRET (IP-One), carbachol + lithium | Potency, µM (series often up to 59.4 µM), without a hit: at the top dose activity, negative = IMPase inhibition, hits mostly inhibitors | actives 0.35% (n = 210,000); active means well fitted curve in the direction sought with a large enough effect; inconclusive means small, poorly fitted or top-dose-only effect, or another doubt; inactive means no such curve, though single readings can be large; an effect the other way counts as inactive or inconclusive;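 further: IP1 builds up when IMPase is blocked and the TR-FRET signal falls; plate controls were basal vehicle for no effect and high inhibitor control for full effect; nearly all actives have a fitted effect of over 50% in size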
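CHO cells stably expressing M1 receptor (2000/well, cultured 16–30 h) treated 30 min at 37C with compound plus low lithium. Cytosolic IP1 by TR-FRET (665/620 ratio and 620 channel) after 10 min lysis; AC50 by Hill fit.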
ALDH1A1 block: qHTS Assay for Inhibitors of Aldehyde Dehydrogenase 1 (ALDH1A1). Purified ALDH1A1, NADH fluorescence, propionaldehyde substrate. actives 7.3% (n = 220,000). Potency, µM (titrated, usually from 75.3 µM), without a hit: at the top dose activity, negative = inhibition, actives largely listed as inhibitors. AID 1030, 2008. Aldehyde dehydrogenase 1A1 (Homo sapiens), P00352;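 further: plate controls were no enzyme wells and a reference inhibitor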
Target sequence (P00352 whole entry, looked up): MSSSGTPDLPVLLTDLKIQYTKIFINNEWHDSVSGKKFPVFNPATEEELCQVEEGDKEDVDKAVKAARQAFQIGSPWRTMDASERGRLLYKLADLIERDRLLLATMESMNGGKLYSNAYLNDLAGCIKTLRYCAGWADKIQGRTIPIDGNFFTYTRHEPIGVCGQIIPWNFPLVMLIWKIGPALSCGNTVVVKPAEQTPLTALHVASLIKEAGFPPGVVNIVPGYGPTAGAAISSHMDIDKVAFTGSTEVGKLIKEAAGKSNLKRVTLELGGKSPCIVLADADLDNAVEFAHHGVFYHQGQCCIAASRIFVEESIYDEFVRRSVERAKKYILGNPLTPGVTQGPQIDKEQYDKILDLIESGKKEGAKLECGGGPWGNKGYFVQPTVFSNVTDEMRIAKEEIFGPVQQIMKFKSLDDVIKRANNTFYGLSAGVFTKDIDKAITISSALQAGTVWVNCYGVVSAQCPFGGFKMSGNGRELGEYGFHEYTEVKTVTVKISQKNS
Numbers without * were called inactive; u = inconclusive; x = no result given; [ ] = dose if it differs, or a comment. Unless noted, the call rests on the fitted dose curve; in most records, active means well fitted inhibition curve with a large enough effect (not every such curve was filed as active); inconclusive means small, poorly fitted or top-dose-only effect, or another doubt; inactive means no such curve, though single readings can be large or run the other way. Unless noted, on the % scale 0 is the no-effect control and ±100 the full control effect; potency means the concentration at half of the fitted maximal effect.

SMILES | KinaseGlo FLuc | LMNA splice mod | HPGD block | IMPase Li inh | ALDH1A1 block
COc1ccc(OC)c(N(CC(=O)Nc2ccccc2C(=O)NCc2ccco2)S(C)(=O)=O)c1 | -1% | -4% | -13% | 22%[38.3 µM] | u
COc1ccc(N2CC(NC(=O)c3ccc(S(=O)(=O)N4CCCCC4)cc3)CC2=O)cc1OC (stereo not drawn) | x | 17%[46 µM] | x | x | x
O=C(Nc1ccc(Cl)cc1)C(c1ccccc1)N1CCOCC1 (stereo not drawn) | -1% | x | x | 5% | 18µM*
Clc1ccc(SCCCCN2CCOCC2)cc1 | -2% | 3% | -3% | 2% | -1%
CCN(CC)Cc1c(O)ccc2c(C)c(CC(=O)OC)c(=O)oc12 | -5% | 6% | u | 10µM* | u
Nc1c(-c2ccccc2)cnn1-c1cccc(C(F)(F)F)c1 | 0% | -17% | 10µM* | 6%[38.3 µM] | -7%
COc1cccc(C(=O)CSc2nnnn2C2CCCCC2)c1 | -4% | 6% | -25% | 50%[38.3 µM] | 2.8µM*
Cc1ccccc1NC(=O)CSc1ccc(-c2ccco2)nn1 | 2% | -6% | -12% | 0% | u
CCOC(=O)N1CCC2(CC1)C(C#N)=C(N)Oc1n[nH]c(C)c12 | -2% | 5% | -7% | -13%[38.3 µM] | u
COc1ccc(C(=O)NCCn2ccc3ccccc32)c(OC)c1 | 1% | u | u | 5%[38.3 µM] | 10µM*
O=C(CCC(=O)N/N=C/c1ccccc1O)NCc1ccccc1 | 0% | 4% | -27% | 4% | -3%
O=C(CNc1ccccc1)N/N=C/c1c[nH]c2ccccc12 | 3% | -14% | 0.13µM* | -2% | -3%
Cc1cc(C)c(C#N)c(SCc2nnc(-c3ccccc3)o2)n1 | -2% | u | 4µM* | 23% | 1%
Cc1ccc(Sc2nnc(Cc3ccccc3)c3ccccc23)cc1 | 2% | u | -29% | u | 28µM*
NS(=O)(=O)c1ccc(CCNC(=O)CCC2COc3ccccc3O2)cc1 (stereo not drawn) | -1% | -10% | -9% | 1% | 10%
CC(C)c1ccc(NC(=S)Nc2ccc3cn[nH]c3c2)cc1 | 2% | 0%[46 µM] | x | 18% | 19µM*
COC(=O)[C@@H]1C[C@H]2CC[C@H](O)C[C@H]2N1Cc1ccc(Cl)cc1 | -1% | x | -4% | 0% | -2%
CC1(C)CC(=O)C(Sc2ccccc2[N+](=O)[O-])=C(O)C1 | 0% | u | u | -6% | 7.1µM*
Nc1ccc(C(=O)OCc2ccncc2)cc1[N+](=O)[O-] | 0% | -4%[46 µM] | x | 6% | 3%
CC(C)n1cc(C(=O)c2cc(Br)ccc2O)cc(C#N)c1=O | -6% | u | -14% | 31%[38.3 µM] | u
Cc1ccc2cc(C(c3nnnn3CC3CCCO3)N3CCc4ccccc4C3)c(=O)[nH]c2c1 (stereo not drawn) | 1% | 8% | u | 16%[38.3 µM] | 18µM*
NC(=O)CSc1nc2ccccc2c(=O)n1Cc1ccco1 | 5% | -8% | -7% | 2% | u
C=CCOc1c(CNc2nccs2)cccc1OCC | 1% | -6% | -16% | 10%[38.3 µM] | 2.5µM*
COc1ccc(-c2cn3nc(N4CCCC(C(=O)Nc5cc(C)ccc5C)C4)sc3n2)cc1 (stereo not drawn) | x | -1%[46 µM] | x | x | x
O=C(c1cccc(F)c1)N1CCC2(CCN(Cc3cc(C(F)(F)F)cc(C(F)(F)F)c3)CC2)CC1 | 0% | x | -9% | 30% | -4%
SMILES | KinaseGlo FLuc | LMNA splice mod | HPGD block | IMPase Li inh | ALDH1A1 block
CC(C)(C)c1ccc(NC(=S)NCc2cccs2)cc1 | -4% | u | -11% | 14%[38.3 µM] | -1%
Cc1ccc(C2CC(=O)Oc3cc(C)c(Cl)cc32)cc1 (stereo not drawn) | -1%[39.9 µM] | x | -21% | 4% | -13%
O=C1[C@H]2[C@@H](C(=O)N1c1cccc3ccccc13)C1(C(=O)c3ccccc3C1=O)N1CCC[C@@H]21 | 10% | 4% | -13% | 0%[38.3 µM] | 11µM*
N#Cc1ccc(CSc2nnc(Cc3cccs3)n2Cc2ccco2)cc1 | -2% | -2% | -20% | 35%[38.3 µM] | 11µM*
Cc1ccc(NC2=NCC(=O)N2Cc2cccs2)cc1C | 4% | x | x | 5% | u
CCN1CCN(C(=O)CCc2nnc(CCCCc3ccccc3)o2)[C@@H](C)C1=O | -3% | -3%[46 µM] | x | 8% | 8.9µM*
Cc1ccc(C)c(NC(=S)NNC(=O)c2sccc2C)c1 | -4% | 7% | -11% | 0%[38.3 µM] | -2%
O=C(NC(=S)Nc1ccc(S(=O)(=O)N2CCCCC2)cc1)c1ccccc1 | -4% | 0% | -16% | 39%[38.3 µM] | 9.5µM*
O=C(COC(=O)Cn1cnc2ccccc21)NCCc1ccc(Cl)cc1 | -4% | 3% | -9% | 19%[38.3 µM] | 13µM*
S=c1[nH]nc(COc2ccccc2)n1C1CCCCC1 | 3% | 3% | 22µM* | 32%[38.3 µM] | u
NCCOc1ccc(C23CC4CC(CC(C4)C2)C3)cc1 | 0% | u | x | -21% | 22µM*
COc1ccccc1NS(=O)(=O)c1cc(NC(=O)C(C)C)ccc1N1CCCCC1 | -2% | x | x | 4% | 9.5µM*
CCN(Cc1ccccc1)C(c1cc2cc(C)ccc2[nH]c1=O)c1nnnn1CCOC (stereo not drawn) | 1% | 9% | -10% | 6%[38.3 µM] | u
Cc1ccc(NCc2nnc(SCC(=O)Nc3ncc(C)s3)n2CC2CCCO2)c(C)c1 (stereo not drawn) | -6% | u | -12% | -3%[38.3 µM] | 4.5µM*
CCOC(=O)C1=NOC2COC3(CCN(c4ncccn4)CC3)OCC12 (stereo not drawn) | 1% | x | x | -6% | -9%
CCCOc1ccc(N2C(=O)CC(N3CCN(c4ccccc4F)CC3)C2=O)cc1 (stereo not drawn) | 1% | 2% | -5% | 3%[38.3 µM] | u
COc1ccc(CCNC(=O)CCC2COc3ccccc3O2)cc1OC (stereo not drawn) | -2% | 4% | -10% | 27%[38.3 µM] | 13µM*
CCCCOc1ccc(C2C(=O)N(C3CCCCC3)CC(=O)N2CCCC)cc1 (stereo not drawn) | x | 2%[46 µM] | x | x | x
O=S(=O)(NCC1CCN(S(=O)(=O)c2ccccc2)CC1)c1ccccc1 | 7% | -6% | -2% | 23%[38.3 µM] | 1.6µM*
CCOC(=O)c1[nH]c2ccc(Br)cc2c1NC(=O)CCN1CCC(C)CC1 | 0% | -6% | -15% | 42%[38.3 µM] | 11µM*
CC(C)c1ccc(S(=O)(=O)/N=C2/C=C(Sc3ncn[nH]3)C(=O)c3ccccc32)cc1 | -8% | u | 1.4µM* | 46% | 1.8µM*
CC(C)(C)OC(=O)N1CCC(c2c(C(=O)N3CCN(C(=O)c4ccco4)CC3)cnn2-c2ccccc2Cl)CC1 | x | -10%[46 µM] | x | x | x
Cc1cc(C)cc(NS(=O)(=O)c2ccc(NC(=S)NC(=O)c3cccs3)cc2)c1 | 2% | u | -14% | 18% | 10µM*
